Experimental findings from PubChem BioAssay (EPA / NIEHS) are described below.

Records with an inconclusive call do not appear. Active and inactive are the calls of the source. The calls were made as follows, unless noted: active = hit-call score of the fitted dose curve at least 0.9, where 1 is the maximum; inactive = score below 0.9.

Read-out in assay [1]: Monokine induced gamma interferon (MIG), CXCL9 (gene 4283)
Nature of the assay: BSK_SAg_MIG: BioMAP Diversity Plus: SAg Assay for Monokine induced gamma interferon (MIG) Biomarker Activity (AID 2283092). The note with it: primary human HUVEC with PBMC; actives raise or lower the signal. An outline of the steps: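 Measures CXCL9 protein by ELISA in a human vascular primary-cell co-culture (umbilical vein endothelium with PBMC) 24 h after chemical addition. Activity is scored up or down from the DMSO control.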

Assay [2] is described as follows: BSK_SAg_PBMCCytotoxicity: PBMC Cytotoxicity Assessment in the BioMAP Diversity Plus: SAg Assay (AID 2283093).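 Also: PBMC viability measured as Alamar Blue reduction fluorescence at 546/580 nm; fitted both ways against DMSO so a hit may be loss or gain of signal.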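 As to AC50: PBMC superantigen activated with SEB plus TSST-1 one hour after compound addition.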 To be noted: primary human HUVEC with PBMC. An outline of the steps:
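Alamar Blue reduction (6 h, ex/em 546/580 nm) read after 90 h culture of PBMC pre-dosed 1 h then stimulated with SEB plus TSST-1, 20 ng/mL each. Gain or loss of signal fitted relative to DMSO.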

Read-out in assay [3]: Interleukin-8 (IL8), CXCL8 (gene 3576)
Nature of the assay: BSK_SAg_IL8: BioMAP Diversity Plus: SAg Assay for Interleukin-8 (IL8) Biomarker Activity (AID 2283094). To be noted: primary human HUVEC with PBMC; actives raise or lower the signal. A digest of the protocol:
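ELISA readout of IL-8 from a superantigen-activated endothelial/PBMC primary human co-culture, taken 24 h post-dosing and fitted in both directions against DMSO; parallel SRB total-protein staining flags overt cytotoxicity.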

A short description of assay [4]: BSK_SAg_Proliferation: Cell Proliferation Assessment in the BioMAP Diversity Plus: SAg Assay (AID 2283095).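 Also: relative cell number as total protein by SRB absorbance in sub-confluent culture.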 The note with it: primary human HUVEC with PBMC. A digest of the protocol: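 Relative cell number in the endothelial cell/PBMC co-culture was quantified at 96 h by SRB staining (0.1% SRB, 10% TCA fixation, read at 560 nm). Curves were fitted in both directions relative to DMSO baseline.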

Assay [5] in a line: BSK_SAg_SRB: Viability Assessment in the BioMAP Diversity Plus: SAg Assay (AID 2283096).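 Also: cells read one day after compound addition; hits may be either gain or loss of signal compared with DMSO.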 To be noted: primary human HUVEC with PBMC. An outline of the steps: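 SRB absorbance at 560 nm served as the viability read-out. Cells (HUVEC plus peripheral blood mononuclear cells) were TCA-fixed and stained 24 h post-dosing; activity fitted in both directions against DMSO controls.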

Assay [6] has as its target human CYP2C9, CYP2C9 (gene 1559) (UniProt P11712). Kind of assay: NVS_ADME_hCYP2C9: NovaScreen (NVS) CYP450-related Enzyme Activity (ADME) Assay for human CYP2C9 (AID 2283108; active = hit-call score of the fitted dose curve at least 0.9, where 1 is the maximum). A digest of the protocol: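 Fluorescence readout of CYP2C9 activity (SF9-expressed human enzyme) at 0.75 h. The primary screen used 10 uM in duplicate, with concentration-response follow-up for actives; acetonitrile was the negative control.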

For assay [7], the target named is human Caspase 5 (CASP5), CASP5 (gene 838) (UniProt P51878). Kind of assay: NVS_ENZ_hCASP5: NovaScreen (NVS) Enzymatic Assay for human Caspase 5 (CASP5) (AID 2283137; active = hit-call score of the fitted dose curve at least 0.9, where 1 is the maximum). A digest of the protocol:
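Loss of fluorescent signal versus DMSO scored for E. coli-derived human CASP5 cleaving a fluorescent substrate, 2 h post-dosing; compounds first tested at 25 uM in duplicate, hits rerun in concentration series with 50 uM top concentration.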

Assay [8] has as its target human CYP19A1, CYP19A1 (gene 1588) (UniProt P11511). Kind of assay: NVS_ADME_hCYP19A1: NovaScreen (NVS) CYP450-related Enzyme Activity (ADME) Assay for human CYP19A1 (AID 2283098; active = hit-call score of the fitted dose curve at least 0.9, where 1 is the maximum). A digest of the protocol: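 Primary testing was in duplicate at a single 10 uM concentration, with actives followed up in concentration-response series. Fluorescence read-out of recombinant enzyme activity at 0.5 h, cell-free. Acetonitrile was the negative-control baseline.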

In assay [9] the target is human CYP1A1, CYP1A1 (gene 1543) (UniProt P04798). Nature of the assay: NVS_ADME_hCYP1A1: NovaScreen (NVS) CYP450-related Enzyme Activity (ADME) Assay for human CYP1A1 (AID 2283100; active = hit-call score of the fitted dose curve at least 0.9, where 1 is the maximum). An outline of the steps:
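Cell-free fluorescence assay of recombinant human CYP1A1 activity with a specific substrate, read 1 h after dosing. Compounds were screened in duplicate at 10 uM, then hits tested in concentration-response up to 20 uM; acetonitrile served as baseline.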

The target in assay [10] is human CYP2D6, CYP2D6 (gene 1565) (UniProt P10635). Nature of the assay: NVS_ADME_hCYP2D6: NovaScreen (NVS) CYP450-related Enzyme Activity (ADME) Assay for human CYP2D6 (AID 2283107; active = hit-call score of the fitted dose curve at least 0.9, where 1 is the maximum). A digest of the protocol: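 Cell-free assay using recombinant enzyme expressed in insect cells, with fluorescence-intensity readout of enzyme activity 1 hour after chemical dosing. Loss of signal versus acetonitrile negative control indicates inhibition. Primary screen ran in duplicate at 10 uM; actives were retested in concentration series.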
human CYP2D6, CYP2D6 (gene 1565), sequence (P10635 whole entry, looked up): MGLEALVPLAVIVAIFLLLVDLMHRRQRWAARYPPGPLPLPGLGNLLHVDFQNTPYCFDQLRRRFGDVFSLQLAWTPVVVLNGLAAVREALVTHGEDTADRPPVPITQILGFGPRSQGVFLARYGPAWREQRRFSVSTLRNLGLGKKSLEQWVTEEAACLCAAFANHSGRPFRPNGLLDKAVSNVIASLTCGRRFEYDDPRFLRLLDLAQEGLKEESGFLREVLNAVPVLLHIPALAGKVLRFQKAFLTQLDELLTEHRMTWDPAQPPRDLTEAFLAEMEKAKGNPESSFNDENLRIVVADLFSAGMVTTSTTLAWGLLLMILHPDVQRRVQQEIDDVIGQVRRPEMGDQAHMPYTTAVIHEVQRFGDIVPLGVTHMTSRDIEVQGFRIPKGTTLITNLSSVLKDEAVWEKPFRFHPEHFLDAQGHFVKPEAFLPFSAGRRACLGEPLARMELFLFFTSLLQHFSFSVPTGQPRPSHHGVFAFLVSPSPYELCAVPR

Assay [11] has as its target human CYP2B6, CYP2B6 (gene 1555) (UniProt P20813). Nature of the assay: NVS_ADME_hCYP2B6: NovaScreen (NVS) CYP450-related Enzyme Activity (ADME) Assay for human CYP2B6 (AID 2283101; active = hit-call score of the fitted dose curve at least 0.9, where 1 is the maximum). A digest of the protocol:
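Recombinant protein, specific fluorescent substrate, read at 1 h post-dosing. Primary: single 10 uM, duplicate; follow-up: concentration series. Activity = signal loss vs acetonitrile baseline, with positive and negative controls on every plate.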

Assay [12] addresses human AKT serine/threonine Kinase 1 (AKT1), AKT1 (gene 207) (UniProt P31749). Nature of the assay: NVS_ENZ_hAKT1: NovaScreen (NVS) Enzymatic Assay for human AKT serine/threonine Kinase 1 (AKT1) (AID 2283138; active = hit-call score of the fitted dose curve at least 0.9, where 1 is the maximum). A digest of the protocol:
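Screening first at 25 uM (duplicate), with threshold-passing chemicals re-tested in concentration series to a 50 uM maximum. Kinase activity read by fluorescence with mobility-shift separation of substrate and product, 1 h after dosing, DMSO baseline.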

The target in assay [13] is rat CYP2A2, Cyp2a2 (gene 24895) (UniProt P15149). Kind of assay: NVS_ADME_rCYP2A2: NovaScreen (NVS) CYP450-related Enzyme Activity (ADME) Assay for rat CYP2A2 (AID 2283116; active = hit-call score of the fitted dose curve at least 0.9, where 1 is the maximum). A digest of the protocol: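 Compounds first tested in duplicate at 10 uM, then in singleton concentration series up to 20 uM when over threshold. Activity of the recombinant enzyme read by fluorescence at 0.2 h, normalised to acetonitrile vehicle.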
rat CYP2A2, Cyp2a2 (gene 24895), sequence (P15149 whole entry, looked up): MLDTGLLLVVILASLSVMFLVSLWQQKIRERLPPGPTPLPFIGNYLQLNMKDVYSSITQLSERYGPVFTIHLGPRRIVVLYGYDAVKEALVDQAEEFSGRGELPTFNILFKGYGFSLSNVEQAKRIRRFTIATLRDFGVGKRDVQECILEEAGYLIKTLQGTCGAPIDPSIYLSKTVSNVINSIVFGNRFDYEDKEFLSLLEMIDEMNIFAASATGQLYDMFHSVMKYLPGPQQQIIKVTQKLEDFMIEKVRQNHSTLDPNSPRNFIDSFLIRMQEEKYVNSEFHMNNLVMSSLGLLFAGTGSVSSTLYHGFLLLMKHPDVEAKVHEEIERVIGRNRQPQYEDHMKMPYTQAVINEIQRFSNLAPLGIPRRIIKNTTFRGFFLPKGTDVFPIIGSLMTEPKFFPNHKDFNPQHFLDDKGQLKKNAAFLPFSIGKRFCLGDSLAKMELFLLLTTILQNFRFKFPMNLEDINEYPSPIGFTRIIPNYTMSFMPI

human CYP1A1, CYP1A1 (gene 1543), sequence (P04798 whole entry, looked up): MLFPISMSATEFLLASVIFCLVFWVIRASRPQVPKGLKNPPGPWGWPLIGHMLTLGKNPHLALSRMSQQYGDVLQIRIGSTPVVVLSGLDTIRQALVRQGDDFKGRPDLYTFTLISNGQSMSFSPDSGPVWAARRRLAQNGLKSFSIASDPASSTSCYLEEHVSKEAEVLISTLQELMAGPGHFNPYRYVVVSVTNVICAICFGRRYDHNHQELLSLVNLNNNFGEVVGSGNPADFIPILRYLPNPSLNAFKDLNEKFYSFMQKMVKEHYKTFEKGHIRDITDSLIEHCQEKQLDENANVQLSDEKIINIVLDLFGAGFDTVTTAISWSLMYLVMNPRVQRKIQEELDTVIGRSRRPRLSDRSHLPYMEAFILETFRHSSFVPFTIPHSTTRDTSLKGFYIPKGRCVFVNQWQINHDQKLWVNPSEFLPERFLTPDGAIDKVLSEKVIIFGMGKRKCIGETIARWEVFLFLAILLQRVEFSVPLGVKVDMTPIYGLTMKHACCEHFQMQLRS
human Caspase 5 (CASP5), CASP5 (gene 838), sequence (P51878 whole entry, looked up): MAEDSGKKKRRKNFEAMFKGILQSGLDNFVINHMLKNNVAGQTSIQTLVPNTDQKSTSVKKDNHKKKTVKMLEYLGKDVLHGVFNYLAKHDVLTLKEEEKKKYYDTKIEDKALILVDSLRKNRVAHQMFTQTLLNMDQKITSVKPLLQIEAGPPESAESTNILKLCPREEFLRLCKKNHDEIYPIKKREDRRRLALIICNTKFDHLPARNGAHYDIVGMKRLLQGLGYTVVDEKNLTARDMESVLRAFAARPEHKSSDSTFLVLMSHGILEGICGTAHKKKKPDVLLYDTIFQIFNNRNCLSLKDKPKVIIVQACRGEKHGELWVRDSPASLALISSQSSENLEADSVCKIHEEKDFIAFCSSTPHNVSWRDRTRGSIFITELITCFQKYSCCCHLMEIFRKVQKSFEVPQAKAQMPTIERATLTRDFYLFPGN
human CYP2B6, CYP2B6 (gene 1555), sequence (P20813 whole entry, looked up): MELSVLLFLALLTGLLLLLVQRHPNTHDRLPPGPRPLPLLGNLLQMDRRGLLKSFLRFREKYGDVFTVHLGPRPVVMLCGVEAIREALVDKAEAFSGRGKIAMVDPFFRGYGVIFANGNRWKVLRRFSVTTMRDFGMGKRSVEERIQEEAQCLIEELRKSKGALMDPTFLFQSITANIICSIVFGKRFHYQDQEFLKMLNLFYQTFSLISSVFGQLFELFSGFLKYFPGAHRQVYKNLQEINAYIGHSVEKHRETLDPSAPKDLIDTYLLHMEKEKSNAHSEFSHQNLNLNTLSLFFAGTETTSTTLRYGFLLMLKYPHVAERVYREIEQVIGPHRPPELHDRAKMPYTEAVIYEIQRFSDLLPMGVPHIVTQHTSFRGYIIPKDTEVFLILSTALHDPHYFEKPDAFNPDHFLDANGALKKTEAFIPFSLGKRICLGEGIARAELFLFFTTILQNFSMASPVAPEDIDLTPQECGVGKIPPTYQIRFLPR
human CYP2C9, CYP2C9 (gene 1559), sequence (P11712 whole entry, looked up): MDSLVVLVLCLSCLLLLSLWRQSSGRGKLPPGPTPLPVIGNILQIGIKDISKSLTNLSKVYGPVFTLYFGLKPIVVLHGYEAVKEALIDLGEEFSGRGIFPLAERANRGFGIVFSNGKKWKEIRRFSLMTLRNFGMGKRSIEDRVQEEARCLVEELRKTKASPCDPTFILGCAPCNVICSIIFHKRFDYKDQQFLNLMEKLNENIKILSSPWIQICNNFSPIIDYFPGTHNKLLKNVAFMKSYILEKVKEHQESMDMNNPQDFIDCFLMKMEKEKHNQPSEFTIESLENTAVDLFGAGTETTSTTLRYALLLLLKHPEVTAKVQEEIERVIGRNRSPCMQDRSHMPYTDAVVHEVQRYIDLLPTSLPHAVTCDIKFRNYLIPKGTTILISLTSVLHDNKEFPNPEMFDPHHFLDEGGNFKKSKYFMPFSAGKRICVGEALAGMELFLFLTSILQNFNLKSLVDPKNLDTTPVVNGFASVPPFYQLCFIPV
human AKT serine/threonine Kinase 1 (AKT1), AKT1 (gene 207), sequence (P31749 whole entry, looked up): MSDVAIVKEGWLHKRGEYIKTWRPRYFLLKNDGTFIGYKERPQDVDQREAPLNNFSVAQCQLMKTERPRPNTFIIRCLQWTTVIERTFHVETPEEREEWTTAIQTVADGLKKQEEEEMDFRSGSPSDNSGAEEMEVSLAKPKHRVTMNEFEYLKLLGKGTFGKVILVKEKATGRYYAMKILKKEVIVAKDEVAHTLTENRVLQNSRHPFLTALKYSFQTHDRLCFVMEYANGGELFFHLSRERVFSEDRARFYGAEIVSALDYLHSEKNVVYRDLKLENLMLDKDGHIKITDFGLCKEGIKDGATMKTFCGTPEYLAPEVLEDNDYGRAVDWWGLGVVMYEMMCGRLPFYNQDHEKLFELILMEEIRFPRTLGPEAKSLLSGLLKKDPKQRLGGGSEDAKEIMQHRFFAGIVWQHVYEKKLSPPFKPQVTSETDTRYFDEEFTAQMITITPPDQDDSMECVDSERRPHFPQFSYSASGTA
human CYP19A1, CYP19A1 (gene 1588), sequence (P11511 whole entry, looked up): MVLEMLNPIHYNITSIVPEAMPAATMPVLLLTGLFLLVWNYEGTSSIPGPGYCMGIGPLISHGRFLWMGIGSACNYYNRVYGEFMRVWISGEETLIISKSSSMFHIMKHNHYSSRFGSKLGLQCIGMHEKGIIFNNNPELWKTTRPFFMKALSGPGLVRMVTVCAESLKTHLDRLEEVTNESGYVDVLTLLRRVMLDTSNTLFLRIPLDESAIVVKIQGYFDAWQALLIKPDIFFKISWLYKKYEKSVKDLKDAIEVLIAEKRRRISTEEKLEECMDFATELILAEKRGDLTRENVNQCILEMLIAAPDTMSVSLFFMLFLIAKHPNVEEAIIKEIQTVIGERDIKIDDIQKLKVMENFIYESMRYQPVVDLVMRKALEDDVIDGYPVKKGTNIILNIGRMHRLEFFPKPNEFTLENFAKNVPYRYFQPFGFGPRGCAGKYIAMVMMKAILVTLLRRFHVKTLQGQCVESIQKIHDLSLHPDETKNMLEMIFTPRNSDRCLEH

By AC50 is commonly meant the midpoint of the concentration-response curve, whichever way the signal moves. Turning to `CCN(Cc1cccc(S(=O)(=O)O)c1)c1ccc(C(=C2C=CC(=[N+](CC)Cc3cccc(S(=O)(=O)O)c3)C=C2)c2ccccc2S(=O)(=O)[O-])cc1`, the result in assay [1], in assay [3] and in [5] was inactive. Further, the concentration at half-maximal activity (AC50) is 10 µM (active) in [2], 9.61 µM (active) in assay [4], 4.22 µM (active) in assay [6] and 5.36 µM (active) in [7].
Take `O=C(OCCCCCCOC(=O)c1ccccc1)c1ccccc1`: the result in assay [1], in [2] and in assay [3] was inactive.
On to `CC(=O)N1CCN(c2ccc(OC[C@H]3CO[C@](Cn4ccnc4)(c4ccc(Cl)cc4Cl)O3)cc2)CC1`, for which the values for the half-maximal activity concentration (AC50) in assay [1], in assay [2] and in assay [3] were 37.7 µM (active), 33 µM (active) and 26.5 µM (active), respectively.
Take `Cc1cc(F)ccc1-c1cc(N2CC[C@@H](O)[C@H]2CO)ncc1N(C)C(=O)C(C)(C)c1cc(C(F)(F)F)cc(C(F)(F)F)c1`: the AC50 was 13.1 µM (active) in assay [1]; 7.85 µM (active) in [2]; 7.96 µM (active) in [3]; 5.7 µM (active) in assay [4]; 10.8 µM (active) in [5].
Regarding `CCCC(=O)OCCC(C)C`, the result in assay [1], in assay [2], in assay [3] and in [4] was inactive.
As for `CC(C)(C)c1cc(/C=C2\SC(N)=NC2=O)cc(C(C)(C)C)c1O`, the AC50 is 27.6 µM (active) in assay [1], 11.1 µM (active) in assay [2] and 8.74 µM (active) in assay [3].
On to `c1ccc2n[nH]nc2c1`, for which the result in assay [1], in assay [2], in assay [3] and in assay [4] was inactive.
With `O=C(O)Cn1c(=O)n(Cc2ccc(Br)cc2F)c(=O)c2ccc(Cl)cc21`, the outcome in [1], in [2] and in [3] was inactive.
Consider `OCCO`, for which the outcome in assay [1], in [2], in assay [3], in [4] and in [8] was inactive.
Regarding `Cc1c2ccccc2c(C)c2c1ccc1ccccc12`, the result in assay [1] was inactive. Further, the AC50 in [2] was 34 µM (active); in assay [3], 26.4 µM (active).
As to `CC(O)CC(C)(C)O` (stereo not drawn), the result in assay [1], in assay [2], in assay [3] and in [4] was inactive.
Regarding `CCO[Si](CCCNC(N)=O)(OCC)OCC`, the result in [1], in assay [2], in [3] and in [5] was inactive.
Turning to `O=C1c2ccccc2C(=O)N1CCc1noc(-c2ccc(CN3CCCCCC3)s2)n1`, the result in [1], in assay [2], in [3] and in [5] was inactive. Besides, the AC50 is 4.62 µM (active) in assay [9], 6.57 µM (active) in assay [10] and 5.62 µM (active) in assay [6].
Regarding `CCCCOC(=O)c1ccc(O)cc1`, the outcome in assay [1], in [2], in assay [3] and in [5] was inactive. The AC50 in assay [11] was 4.55 µM (active); in assay [10], 4.89 µM (active); in assay [6], 7.15 µM (active).
Turning to `Cc1oc2c(NC(=O)c3c(Cl)cccc3Cl)cccc2c1C(C)(C)O`, the result in assay [1] and in assay [3] was inactive. Also, the results for the AC50 in [2] and in assay [9] were 14.2 µM (active) and 2.39 µM (active), respectively.
In the case of `O=CCCCC=O`, the outcome in assay [1] and in assay [3] was inactive. The concentration at half-maximal activity (AC50) in assay [2] is 20.6 µM (active); in assay [4], 32.8 µM (active); in [12], 25 µM (active).
Regarding `Cc1cc2c(cc1C(F)(F)F)N(C(=O)Nc1ccc(Oc3cccnc3C)nc1)CC2`, the outcome in assay [1], in assay [2], in [3] and in assay [5] was inactive.
With `CC[C@@H]1C[C@H](N(Cc2cc(C(F)(F)F)cc(C(F)(F)F)c2)C(C)=O)c2cc(C(F)(F)F)ccc2N1C(=O)OC(C)C`, the result in [1], in [2], in assay [3] and in assay [5] was inactive.
For the compound `CC1(C)NC(=O)N(c2ccc([N+](=O)[O-])c(C(F)(F)F)c2)C1=O`, the outcome in assay [1], in [2] and in [3] was inactive. Also, the AC50 in [11] was 7.49 µM (active).
For `COc1cc(C(=O)NC2CCN(C)CC2)ccc1Nc1ncc2c(n1)N(C1CCCC1)CC(F)(F)C(=O)N2C`, the AC50 is 14.4 µM (active) in [1]; 13.8 µM (active) in assay [2]; 10.2 µM (active) in assay [3]; 18.6 µM (active) in assay [5]; 6.56 µM (active) in [6].
In the case of `CCCCOC(=O)CC(CC(=O)OCCCC)(OC(C)=O)C(=O)OCCCC`, the result in assay [1], in assay [2], in assay [3], in assay [6] and in assay [13] was inactive.
For `CN1C(=O)N(c2ccccc2Br)Cc2cnc(Nc3ccc4c(c3)OCC(CO)O4)nc21` (stereo not drawn), the half-maximal activity concentration (AC50) in assay [1] was 2.89 µM (active); in [2] it was 1.87 µM (active); in assay [3], 1.62 µM (active); in assay [4], 1.52 µM (active); in [7], 12.5 µM (active).
In the case of `CN(C)C(=O)C1(N2CCCCC2)CCN(CC[C@@]2(c3ccc(Cl)c(Cl)c3)CN(C(=O)c3ccccc3)CCO2)CC1`, the AC50 in assay [1] was 31.7 µM (active); in [2], 15.4 µM (active); in [3], 12 µM (active); in [4], 5.91 µM (active); in assay [10], 4.97 µM (active); in assay [6], 1.17 µM (active).
For the compound `Clc1cc(Cl)c2c(c1)N=C1CCCCCN1C2`, the result in assay [1], in [2], in [3] and in assay [5] was inactive. The concentration at half-maximal activity (AC50) was 0.764 µM (active) in [9] and 2.71 µM (active) in [10].
Turning to `CN(C[C@@H](CC[N+]12CCC(C3CCCCC3)(CC1)CC2)c1ccc(Cl)c(Cl)c1)C(=O)c1cc(C(F)(F)F)cc(C(F)(F)F)c1`, the half-maximal activity concentration (AC50) in assay [1] was 27.8 µM (active); in [2], 9.71 µM (active); in assay [3], 13.9 µM (active); in assay [4] it was 5.2 µM (active); in assay [9], 14.8 µM (active); in assay [6], 7.68 µM (active).
Turning to `Cc1ccc(C(C)C)cc1`, the result in assay [1], in assay [2], in [3] and in [5] was inactive.
With `CCCCCCCCOC(=O)c1cc(O)c(O)c(O)c1`, the AC50 in assay [1] was 30.4 µM (active); in assay [2] it was 27.7 µM (active); in assay [3], 11.5 µM (active); in assay [11] it was 10.1 µM (active); in [10], 10.1 µM (active); in assay [6] it was 7.75 µM (active). For the same compound, in [7], the AC50 was 25.4 µM (active). Besides, the outcome in assay [12] was inactive.
For `COc1cccc([C@H](O)C2CCN(CCc3ccc(F)cc3)CC2)c1OC`, the outcome in [1], in [2], in [3] and in assay [5] was inactive. For the same compound, the half-maximal activity concentration (AC50) in assay [10] was 5.29 µM (active).
